MARV entry inh – qHTS for inhibitors of binding or entry into cells for Marburg Virus; Marburg virus pseudotyped entry inhibition, cell reporter; Potency, µM (titrated, usually from 37.8 µM), for the others: at the top dose activity change, negative = inhibition, hits mostly inhibitors; 300,000 compounds, 1.8% hits; AID 540276, 2011; calls by dose curve; tested in HEK293 cells; also: potency is read from the fitted curve at half-maximal effect
LASV entry inh – qHTS for Inhibitors of binding or entry into cells for Lassa Virus; Lassa virus pseudotype entry inhibition, cell reporter; Potency, µM (doses to about 37.9 µM), for the others: at the top dose activity change, negative = inhibition, most hits filed as inhibitors; 300,000 compounds, 1.2% hits; AID 540256, 2011; calls by dose curve; tested in HEK293 cells; also: potency is read from the fitted curve at half-maximal effect; nearly all actives have a fitted effect of over 50% in size
VACV mCherry inh – qHTS for Stage-Specific Inhibitors of Vaccinia Orthopoxvirus: mCherry Reporter Primary qHTS. AID 720579, 2013. Vaccinia virus mCherry reporter infection, fluorescence. 310,000 compounds, 0.63% hits. Potency, µM (top dose mostly 36.5 µM), without a hit: top-dose activity change, negative = inhibition, usual class: inhibitors; calls by dose curve; tested in A549 cells; also: potency is read from the fitted curve at half-maximal effect; nearly all actives have a fitted effect of over 35% in size
FMDV inh – High Throughput Screening for Foot and Mouth Disease Virus Antivirals | FMDV antiviral cell-based qHTS | Potency, µM (highest dose often 57.9 µM), for the others: at the top dose activity change, negative = inhibition, usual class: inhibitors | 410,000 compounds, 1.2% hits; calls by dose curve; tested in HEK293T cells; also: read-out not given here; potency is read from the fitted curve at half-maximal effect; nearly all actives have a fitted effect of over 45% in size
HCMV antiviral – qHTS Assay for inhibitors of the human cytomegalovirus (HCMV); activity change, negative = inhibition, % at 57.5 µM; HFF cells, HCMV-luciferase reporter, 72 h; active compounds read low; 410,000 compounds, 4.5% hits; in the data active = activity change below about -60%; inconclusive = no clear call, values can overlap the other calls; inactive = above about -39%
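Two-dose cell screen: HFF monolayers treated with compounds and infected with luciferase-expressing HCMV at 1 PFU/cell, 72 h at 37C, then lysed for luciferase measurement.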
Vaccinia Venus – qHTS for Stage-Specific Inhibitors of Vaccinia Orthopoxvirus: Venus Reporter Primary qHTS; Vaccinia virus Venus reporter expression, fluorescence; Potency, µM (titrated, usually from 36.5 µM), inactives show at the top dose activity change, negative = inhibition, most hits filed as inhibitors; 330,000 compounds, 0.46% hits; AID 720580, 2013; calls by dose curve; tested in A549 cells; also: potency is read from the fitted curve at half-maximal effect; nearly all actives have a fitted effect of over 30% in size
* = called active by the depositor; i = inactive; ? = inconclusive; nt = no result shown; ! = a repeat was not active; [ ] = another dose, or the depositor's remark. Shown are actives, neighbours in structure and some others; about 6.5% of the full set was active somewhere. % is scaled to controls: 0 for no effect and ±100 for the full control effect.

SMILES | MARV entry inh | LASV entry inh | VACV mCherry inh | FMDV inh | HCMV antiviral | Vaccinia Venus
CCC(C)n1c(C)nc2c(c1=O)c1nc3ccccc3nc1n2-c1ccc2c(c1)OCCO2 (stereo not given) | 6.4% | nt | nt | nt | nt | nt
CN(C)CCCN(C(=O)c1ccc([N+](=O)[O-])s1)c1nc2cc3c(cc2s1)OCCO3 | nt | nt | nt | -29.3% | 9.1 | nt
O=C(NCC(c1ccco1)S(=O)(=O)c1cccs1)c1c(F)cccc1F (stereo not given) | nt | -8.1%[46.1 µM] | -6.5% | 8.8% | 4.9 | -14.2%
Nc1nnc(/C=C/c2ccccc2Cl)s1 | 7.08µM* | ? | i | 23.5% | 78.6 | -4.1%
Cc1cncc(N2CCN(c3ccccn3)CC2)n1 | nt | nt | 15.5% | 6.0% | -23.4 | 4.6%
CCc1ccc(C(C)NC(=O)/C(C#N)=C\c2cn[nH]c2-c2ccccc2)cc1 (stereo not given) | ? | ? | nt | ? | -21.9 | nt
CCOc1ccccc1-n1c(SCC(=O)Nc2ccc(CC)cc2)nc2n[nH]c(C)c2c1=N | ? | 10µM* | nt | -28.6% | nt | -19.3%
COc1cccc(C=C(C(C)=O)C(=O)c2ccccc2)c1 | nt | nt | -6.3% | 20µM* | 3.7 | -12.0%
Cc1cc(C)cc(NC(=O)CN2CCC(NC(=O)Cc3ccccc3)CC2)c1 | -6.1% | 7.7% | -3.2% | nt | -28.6 | -21.7%
COc1cc2c(cc1Nc1nc(Nc3ccsc3C(N)=O)c3cc[nH]c3n1)N(C(=O)CN(C)C)CCC2(C)C | nt | 0.499µM* | nt | nt | nt | nt
COc1ccc2oc3cc(C)[n+]([O-])c(-c4ccc(Cl)cc4)c3c2c1 | ? | ? | i | 35.5µM* | -90.9* | -11.6%
COc1ccc(-n2cc(C(=O)c3ccccc3O)cn2)cc1 | ? | 3.98µM* | -10.3% | -51.1% | 60.9 | -6.9%
Cc1cc(C)c(NC(=O)c2cc3c(=O)n4ccccc4nc3n2C)c(C)c1 | nt | -22.9%[46.1 µM] | -2.6% | ? | -79.3* | -29.0%
C[C@@H]1Oc2ccccc2C=C1/C=C/C(=O)O | nt | nt | nt | -4.3% | nt | nt
CC(=O)c1ccccc1C(=O)NCC1Cc2cccc(-c3cccnc3)c2O1 (stereo not given) | nt | nt | -5.3% | -0.4% | nt | -9.1%
Nc1nccc(-c2cc(-c3ccc(Cl)cc3Cl)no2)n1 | 14.1µM* | ? | -18.9% | 22.5% | 18.5 | -24.8%
CC1CCCCN1Cc1c(O)ccc2c(=O)c(-c3ccccc3)coc12 (stereo not given) | ? | -4.6% | -11.3% | 7.6% | -69.3*! | -6.4%
COc1cccc(F)c1-c1nc2ccccc2n1C(C(=O)Nc1c(C)cccc1C)c1ccccc1 (stereo not given) | nt | nt | nt | nt | -33.3 | nt
O=C(c1ccc2c(c1)OCO2)N1CCN(c2ccc(C(F)(F)F)cn2)CC1 | 0.5% | -9.2% | -6.0% | 0.0% | ? | -25.5%
COC(=O)N1C(=O)[C@](c2ccccc2)(C2CCCCC2)N1C(=O)OC | nt | nt | ? | -25.8% | 54.2 | -26.6%
Cc1ccccc1C(=O)/C(C#N)=N/Nc1c(C)n(C)n(-c2ccccc2)c1=O | ? | ? | ? | -31.7% | -87.7* | ?
CCOC(=O)c1[nH]c2ccccc2c1NC(=O)c1ccccc1OCC | ? | -14.1%[46.1 µM] | ? | -13.4% | -36.3 | -29.8%
Cc1ccc(NC(=O)CCN2CCN(C/C=C/c3ccccc3)CC2)cc1C | ? | -4.8% | i | 0.0% | -22.5 | -26.4%
CCOc1ccc(C2C3=C(Nc4nc(N)[nH]c(=O)c42)c2ccccc2C3=O)cc1 (stereo not given) | ? | 24.6% | i | 7.2% | -21.9 | -5.7%
CCN(CC)C(=O)c1c(-c2ccccc2)c(-c2ccccc2)nn(CC)c1=O | ? | 8.8%[46.1 µM] | -2.1% | ? | 6.7 | -4.1%
SMILES | MARV entry inh | LASV entry inh | VACV mCherry inh | FMDV inh | HCMV antiviral | Vaccinia Venus
O=[N+]([O-])c1cccc(COc2ccc(CO)cc2)c1 | ? | nt | nt | nt | 44.2 | nt
Cc1ccccc1C(=O)Oc1cccc(Nc2ncnc3ccccc23)c1 | 11.2µM* | 10µM* | ? | 15.8µM* | 127.6 | ?
Cc1ccc(-n2c(SCC(=O)c3c(N)n(C)c(=O)n(C)c3=O)nc3sc4c(c3c2=O)CCCC4)c(C)c1 | ? | -6.7% | 4.7% | 11.9% | -67.9* | -16.1%
N#Cc1ncc(-c2ccc3c(c2)OCCOCCOCCOCCO3)nc1C#N | ? | ? | i | 39.8µM* | -72.7* | -15.1%
CC(NC(=O)COC(=O)c1c[nH]c2ccccc12)c1ccccc1 (stereo not given) | 12.9% | 8.91µM* | -22.1% | -19.6% | 24.7 | -23.3%
CCN(Cc1ccccc1)C(=O)c1cc2c(=O)oc3ccc(C)cc3c2s1 | 5.8%[46.1 µM] | 3.1%[46.1 µM] | 3.5% | -19.1% | -13.1 | -8.0%
O=C1CCCN2N=C(SCC(=O)Nc3cccc(Cl)c3)SC2=N1 | -26.9%[46.1 µM] | -23.3%[46.1 µM] | -18.8% | -22.8% | -81.2* | -1.0%
Cc1cc(Nc2ccc(Cl)cc2)n2cnnc2n1 | -0.2%[46.1 µM] | ? | -18.6% | -4.3% | 2.7 | -10.1%
NS(=O)(=O)c1ccc(NC(=O)CCC(=O)c2ccc(Cl)s2)cc1 | 14.9%[46.1 µM] | 15.6%[46.1 µM] | -12.0% | 10.3% | -95.0* | -0.5%
O=C1C=C(Nc2cccnc2)c2ccccc2C1=O | ? | ? | ? | ? | 22.9 | 10µM*
COc1ccc(OC)c(-c2csc(NC(=O)Cc3cccs3)n2)c1 | -8.3% | 0.316µM* | -5.6% | 25.7% | 33.7 | -24.9%
CC(C)CNC(=O)C(=O)Nc1ccc2c(c1)N(S(=O)(=O)c1cccs1)CCC2 | 3.16µM* | ? | -15.0% | 2.6% | -29.4 | -28.1%
CSc1nc(N)nc(SCC(=O)Nc2ccc(Cl)cc2)c1C#N | ? | ? | ? | ? | -21.8 | ?
CC(C)(C)OC(=O)NCCCC[C@@H](C(=O)NCCCCCCCCCCC(=O)N1CCN(C(=O)OC(C)(C)C)CC1)n1cc(CCO)nn1 | nt | nt | -5.2% | 14.1µM* | -21.2 | ?
O=C(O)c1ccc2c(c1)C(=O)N(c1cccc(C(=O)/C=C/c3ccccc3)c1)C2=O | 16.3%[14.2 µM] | 14.1% | -9.0% | 25.1µM* | 134.4 | 2.3%
Cc1ccc2scc(N3CCCCC3C)c(=O)c2c1 (stereo not given) | nt | 13.0%[46.1 µM] | -13.3% | -26.6% | 7.5 | -14.0%
COC(=O)c1cn[nH]c1NC(=S)Nc1ccc(C)cc1Cl | ? | 7.3µM* | nt | ? | 12.6 | nt
Cc1ccc2nc(-c3cccc(Br)c3)c(Cc3ccsc3)n2c1 | nt | nt | nt | nt | 41.3 | nt
CCC[C@H]1[C@@H](NC(=O)NCCCC(=O)OCC)CC[C@@]23CCCN2C(=O)CCC[C@@H]13 | nt | nt | nt | nt | 3.7 | nt
